The values that follow come from PubChem BioAssay (NCI).

Each structure is given as a SMILES string. About 83,000 compounds went through this panel and 20% of them were active in at least one assay; those are over-represented in the sample as a whole.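 Treatment: one concentration, 48 hours, 96-well format. Scoring: percent growth, with anything below 10 considered active.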 Unmarked numbers belong to inactive results. Calls of active or inactive are those of the source.

This experiment has as its system NCI-H23 lung. In words: NCI-60 one-dose screen, 48 h (100 = growth as untreated, 0 = no growth, -100 = all killed). Conditions: 10 µM unless noted.
`CNC(=O)c1cc(Oc2ccc3nc(NC(=O)Nc4ccc(CN5CCOCC5)c(C(F)(F)F)c4)sc3c2)ccn1`: the growth was -4.08% (active).
Take `Cc1cc(N/N=C/c2nc(-c3ccc(Cl)cc3)oc2C)c2cc(Br)ccc2n1`: the growth was 96.4%.
With `COc1cc(-c2cc(-c3nc4ccc(Cl)cc4[nH]3)[nH]n2)cc(OC)c1OC` the figure was 45.5%; with `COc1ccc(-c2cc(-c3cccnc3)nc3sc4c(=O)n(-c5ccc(C)cc5)cnc4c23)cc1OC`, 95.7%.
Turning to `CN(C)c1ccc(/C=C\C2=[N+](C)c3ccccc3C2(C)C)cc1`, the growth is 7.51% (active).
The figure for `COc1ccc(-c2cc(-c3cccnc3)nc3sc4c(=O)n(-c5ccc(C)cc5)nnc4c23)cc1OC` is 98%; for `COc1ccc(C/C(C)=C(\c2ccc(Cl)cc2)c2ccc(OCCN3CCCCCC3)cc2)cc1` it is 78.8%; for `O=C1C=CC(=O)N1c1ccc(Cc2ccc(N3C(=O)C=CC3=O)cc2)cc1` it is 86%.
With `CN1CCN(Cc2ccc(NC(=O)c3[nH]ncc3Nc3ncnc4[nH]ccc34)cc2)CC1` the figure was -12.2% (active); with `O=C(Nc1ccc(Oc2ccc(F)cc2)c(Cl)c1)c1cccnc1`, 80%.
With `OC(c1cccc(C(F)(F)F)c1)c1cnccc1NC1CCCCCC1` (stereo not drawn) the figure was 26.1%; with `NS(=O)(=O)c1ccc(Nc2nc3n[nH]c(Nc4ccccc4)c3c(=O)[nH]2)cc1`, 94.9%.
For the compound `O=C1/C(=C/c2ccccc2)CN(CCC(=O)N2C/C(=C\c3ccccc3)C(=O)/C(=C/c3ccccc3)C2)C/C1=C\c1ccccc1`, the growth was 85.4%.
